# Out of some 2,300 compounds screened, about 1,000 (43%) were called active. The set was probably picked from earlier hits. A selection follows. A number with no mark means an inactive call.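 How the source made its calls: active means compounds inhibiting the enzyme by at least 50% at 15 µM in any one of the replicates; inactive means the rest.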
# Molecular target: Fatty acid synthase (Homo sapiens) (UniProt P49327)
# Assay: FAS thioesterase domain inhibitors, confirmation, biochemical, fluorescence intensity, single concentration (AID 624325);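 further: 0% = enzyme with DMSO only and 100% = wells lacking enzyme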
# Settings: recombinant FAS-TE, OMFH fluorogenic substrate, at 15 µM, stronger effect = higher value
# Sequence of Fatty acid synthase (Homo sapiens) (P49327 whole entry, looked up, the tested form may be a part): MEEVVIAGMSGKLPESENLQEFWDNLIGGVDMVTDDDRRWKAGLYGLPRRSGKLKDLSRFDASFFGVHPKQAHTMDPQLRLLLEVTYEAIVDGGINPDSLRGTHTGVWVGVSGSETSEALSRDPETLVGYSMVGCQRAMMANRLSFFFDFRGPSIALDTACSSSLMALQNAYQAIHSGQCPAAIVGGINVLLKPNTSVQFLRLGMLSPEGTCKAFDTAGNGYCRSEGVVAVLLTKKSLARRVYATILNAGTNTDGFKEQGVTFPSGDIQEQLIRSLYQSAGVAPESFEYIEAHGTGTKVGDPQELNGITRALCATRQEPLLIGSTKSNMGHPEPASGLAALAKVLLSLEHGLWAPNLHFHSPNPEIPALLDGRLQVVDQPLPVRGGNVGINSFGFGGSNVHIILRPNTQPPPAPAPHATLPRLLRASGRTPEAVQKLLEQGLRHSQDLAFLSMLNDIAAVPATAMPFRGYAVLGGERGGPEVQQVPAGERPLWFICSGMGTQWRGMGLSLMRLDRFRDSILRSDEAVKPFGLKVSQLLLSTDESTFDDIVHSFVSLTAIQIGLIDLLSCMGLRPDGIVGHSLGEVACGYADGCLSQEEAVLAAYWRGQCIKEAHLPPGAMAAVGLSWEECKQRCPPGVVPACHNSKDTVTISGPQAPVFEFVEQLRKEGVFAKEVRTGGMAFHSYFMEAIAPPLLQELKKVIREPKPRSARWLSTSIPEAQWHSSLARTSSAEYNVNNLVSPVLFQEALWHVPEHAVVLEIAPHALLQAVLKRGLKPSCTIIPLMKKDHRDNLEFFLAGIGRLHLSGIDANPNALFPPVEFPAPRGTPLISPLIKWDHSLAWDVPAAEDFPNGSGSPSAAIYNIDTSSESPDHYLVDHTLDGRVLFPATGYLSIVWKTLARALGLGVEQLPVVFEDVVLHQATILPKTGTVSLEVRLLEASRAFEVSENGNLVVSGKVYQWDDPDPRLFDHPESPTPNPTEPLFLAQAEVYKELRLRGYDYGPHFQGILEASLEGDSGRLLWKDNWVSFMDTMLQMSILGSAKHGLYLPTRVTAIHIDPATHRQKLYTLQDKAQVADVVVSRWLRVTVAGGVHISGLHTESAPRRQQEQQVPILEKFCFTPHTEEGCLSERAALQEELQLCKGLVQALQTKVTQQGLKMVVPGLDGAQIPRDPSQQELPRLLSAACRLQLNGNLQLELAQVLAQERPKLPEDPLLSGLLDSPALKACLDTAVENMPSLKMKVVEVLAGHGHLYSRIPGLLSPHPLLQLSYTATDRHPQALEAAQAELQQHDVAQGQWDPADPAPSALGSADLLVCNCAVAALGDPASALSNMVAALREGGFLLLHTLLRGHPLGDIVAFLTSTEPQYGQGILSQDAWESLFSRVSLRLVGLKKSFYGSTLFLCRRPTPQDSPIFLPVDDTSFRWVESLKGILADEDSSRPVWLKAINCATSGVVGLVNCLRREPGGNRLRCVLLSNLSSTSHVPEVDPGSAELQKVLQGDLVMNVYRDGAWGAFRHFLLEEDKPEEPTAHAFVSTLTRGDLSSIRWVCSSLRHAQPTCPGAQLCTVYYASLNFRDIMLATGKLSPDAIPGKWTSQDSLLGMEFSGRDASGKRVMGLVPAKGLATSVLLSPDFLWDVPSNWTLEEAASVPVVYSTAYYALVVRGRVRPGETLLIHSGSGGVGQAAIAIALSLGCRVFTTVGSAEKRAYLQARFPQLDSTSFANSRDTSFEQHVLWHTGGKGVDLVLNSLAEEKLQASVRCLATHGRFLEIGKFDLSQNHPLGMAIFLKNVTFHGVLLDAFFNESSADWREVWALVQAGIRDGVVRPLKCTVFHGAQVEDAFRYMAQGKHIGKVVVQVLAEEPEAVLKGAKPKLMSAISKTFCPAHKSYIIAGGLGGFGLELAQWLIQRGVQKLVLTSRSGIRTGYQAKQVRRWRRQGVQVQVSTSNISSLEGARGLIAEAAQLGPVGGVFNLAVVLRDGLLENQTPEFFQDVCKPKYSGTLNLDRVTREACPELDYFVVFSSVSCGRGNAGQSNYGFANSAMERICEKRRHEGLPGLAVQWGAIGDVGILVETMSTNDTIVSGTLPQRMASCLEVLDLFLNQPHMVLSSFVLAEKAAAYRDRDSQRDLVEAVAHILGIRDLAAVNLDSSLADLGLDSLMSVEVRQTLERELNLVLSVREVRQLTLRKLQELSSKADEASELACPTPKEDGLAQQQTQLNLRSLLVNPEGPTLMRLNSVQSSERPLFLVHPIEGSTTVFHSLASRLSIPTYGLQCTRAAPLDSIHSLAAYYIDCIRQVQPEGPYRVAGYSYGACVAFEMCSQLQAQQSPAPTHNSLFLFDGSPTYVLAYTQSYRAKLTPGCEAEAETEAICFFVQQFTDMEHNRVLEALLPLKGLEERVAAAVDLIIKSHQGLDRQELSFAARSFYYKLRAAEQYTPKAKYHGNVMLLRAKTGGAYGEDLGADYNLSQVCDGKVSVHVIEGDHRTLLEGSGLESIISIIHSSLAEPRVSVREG
row,SMILES,inhibition
1,C[C@@]12C(=O)N(c3cccc(Br)c3)C(=O)N1[C@H](c1ccc(Cl)cc1)[C@@H]1C(=O)N(C3CCCCC3)C(=O)[C@@H]12,54% (active)
2,O=C(N/N=C/c1cc([N+](=O)[O-])ccc1O)/C(=C\c1cccs1)NC(=O)c1ccccc1,42.4% (active)
3,O=C(Nc1ccc(OC(F)(F)F)cc1)c1ccc2c(c1)no[n+]2[O-],14.6%
4,Cc1cccc(N2C(=O)N3[C@H](c4ccc(F)cc4)[C@@H]4C(=O)N(C5CCCCC5)C(=O)[C@@H]4[C@]3(Cc3ccccc3)C2=O)c1,10.1%
5,CCC(CC)COC(=O)C1=C(C)NC(=O)NC1c1ccc([N+](=O)[O-])cc1 (stereo unspecified),78.8% (active)
6,COc1ccc(C2=NN(C(=O)CSc3nc(=O)n4ccc(C)cc4n3)C(c3ccc(C)cc3)C2)cc1 (stereo unspecified),46% (active)
7,COC(=O)c1cc(C(=O)NC(C)C2CC3CCC2C3)cc([N+](=O)[O-])c1 (stereo unspecified),59.5% (active)
8,COc1cc(S(=O)(=O)N2CCOCC2)ccc1NC(=O)COc1ccc(N(C)S(=O)(=O)c2ccc(C)cc2)cc1,7.91%
9,Cc1ccc(N2C(=O)C3C(c4ccccc4)(C2=O)C3(c2ccccc2)c2ccccc2)cc1 (stereo unspecified),4.09%
10,O=[N+]([O-])c1cc(Br)c(O)c(/C=N/Nc2nc3ccccc3s2)c1,16.1%
11,O=[N+]([O-])c1ccc(CN2CC(N3CCC(c4ccccc4)CC3)CS2(=O)=O)cc1 (stereo unspecified),22.4%
12,CC1(C(=O)NS(=O)(=O)c2ccc(C#N)cc2)CCN1C(=O)c1ccc(C2CCCCC2)cc1 (stereo unspecified),71.8% (active)
13,CC1=CC(=C(C#N)c2nc3ccccc3s2)C=C(C)N1c1ccc(F)cc1F,-32.7%
14,CCCCCOC(=O)c1ccc(N2C(=O)C3C4C=CC(C4)C3C2=O)cc1 (stereo unspecified),51.4% (active)
15,CCN1C(=O)[C@H]2[C@@H](c3ccc(-c4ccc(F)cc4)cc3)N[C@@](Cc3ccccc3)(C(=O)OC)[C@H]2C1=O,43.4%
16,COc1ccc([N+](=O)[O-])cc1NC(=O)CC1SC(=Nc2cccc(C)c2C)N(/N=C(\C)c2ccc(C)cc2)C1=O (stereo unspecified),25.8%
17,Cc1cccc(CS(=O)(=O)c2ncc(Cl)c(C(=O)Nc3ccc(F)cc3)n2)c1,53.2% (active)
18,O=C(Nc1cccc(Cl)c1)c1cc([N+](=O)[O-])ccc1N1CCN(CCO)CC1,66.5% (active)

row,SMILES,inhibition
1,CCOC1=C2CN(S(=O)(=O)c3ccc(C)cc3)[C@H](c3cccs3)C[C@H]2[C@H]2C(=O)N(c3ccccc3)C(=O)[C@H]2C1,33%
2,C#CCN(C[C@H]1[C@H](OC(=O)NC2CCCC2)[C@H](OC(=O)NC2CCCC2)C[C@H]2C(=O)N(c3ccccc3)C(=O)[C@@H]12)S(=O)(=O)c1ccc(C)cc1,48.3% (active)
3,O=c1ccc2c(-c3ccccc3S(=O)(=O)O)c3ccc(O)c(O)c3oc-2c1O,56.1% (active)
4,CCOc1cc(/C=C(/C#N)c2ccc(Cl)cc2)cc(Cl)c1OCC(=O)O,63% (active)
5,CCOc1ccc(Br)cc1S(=O)(=O)Nc1ccc(C(=O)OC(C)C(=O)N(C)c2ccccc2)cc1 (stereo unspecified),14.2%
6,Cc1ccc(S(=O)(=O)N2CC[C@H]3[C@@H](C2)C(=O)C[C@@H](c2ccccc2)N3S(=O)(=O)c2ccc(C)cc2)cc1,13.8%
7,Cc1cccc([C@@H]2[C@@H]3C(=O)N(Cc4ccccc4)C(=O)[C@@H]3[C@]3(Cc4ccc(Cl)cc4)C(=O)N(c4cccc(Cl)c4)C(=O)N23)c1,11.9%
8,CCOC(=O)c1ccc(NC(=O)c2nc[nH]c2C(=O)N[C@@H](CCCCNC(=O)OC(C)(C)C)C(=O)OC(C)(C)C)cc1,57.3% (active)
9,COc1ccc(NS(=O)(=O)c2cc(NC(=O)/C=C/c3cc(OC)c(OC)c(OC)c3)ccc2N2CCCCC2)cc1,19.7%
10,COc1cc(-c2noc(C3CCCN(S(=O)(=O)c4cccc(Cl)c4)C3)n2)cc(OC)c1OC (stereo unspecified),30.8%
11,COc1ccc(NS(=O)(=O)c2cc(NC(=O)c3ccc(S(=O)(=O)N(C)C)cc3)ccc2N2CCOCC2)cc1,9.83%
12,O=C(CC(c1ccccc1)c1ccccc1)NCC(O)c1ccc([N+](=O)[O-])cc1 (stereo unspecified),55.1% (active)
13,CC(=O)c1ccc(S(=O)(=O)N2CCN(c3nc4c(C)c(C)ccc4cc3C#N)CC2)cc1,32.8%
14,O=C(NCc1ccc2c(c1)OCO2)c1cc([N+](=O)[O-])ccc1N1CCOCC1,54% (active)
15,Oc1c(Cl)cc(Cl)c(Cl)c1Cc1c(O)c(Cl)cc(Cl)c1Cl,70.1% (active)
16,O=C1OCCN1C(=O)[C@H]1[C@H](c2ccc(Cl)cc2)C(c2cccc(Cl)c2)=NN1c1ccc(Br)cc1,15.5%
17,O=C(Nc1cccc(S(=O)(=O)Nc2ccc(Cl)cc2)c1)c1ccc2c(c1)OCCO2,37.6%
18,O=C(Nc1ccc(C(F)(F)F)cc1)c1cccc(-n2cnnn2)c1,65.5% (active)

# — PubChem BioAssay AID624325 (Sanford-Burnham Center for Chemical Genomics, 2012)
